Measured values from PubChem BioAssay AID615 (Sanford-Burnham Center for Chemical Genomics, 2007).
Out of some 21,000 compounds screened, fewer than 10 were called active.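 How the source made its calls: active means inhibition above 50% at the 20 µM single-dose screen; inactive means the rest.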 Only a sample is shown.

molecular target: Alkaline phosphatase, tissue-nonspecific isozyme (Homo sapiens) (UniProt P05186); assay: human TNAP enzyme inhibitors, primary screen, biochemical, colorimetric, p-nitrophenol readout (AID 615); conditions: purified TNAP, pNPP hydrolysis, absorbance 405 nm; at 20 µM; stronger effect = higher value;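 further: 0% = DMSO only wells and 100% = 1 mM levamisole wells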
Sequence (P05186 whole entry, looked up): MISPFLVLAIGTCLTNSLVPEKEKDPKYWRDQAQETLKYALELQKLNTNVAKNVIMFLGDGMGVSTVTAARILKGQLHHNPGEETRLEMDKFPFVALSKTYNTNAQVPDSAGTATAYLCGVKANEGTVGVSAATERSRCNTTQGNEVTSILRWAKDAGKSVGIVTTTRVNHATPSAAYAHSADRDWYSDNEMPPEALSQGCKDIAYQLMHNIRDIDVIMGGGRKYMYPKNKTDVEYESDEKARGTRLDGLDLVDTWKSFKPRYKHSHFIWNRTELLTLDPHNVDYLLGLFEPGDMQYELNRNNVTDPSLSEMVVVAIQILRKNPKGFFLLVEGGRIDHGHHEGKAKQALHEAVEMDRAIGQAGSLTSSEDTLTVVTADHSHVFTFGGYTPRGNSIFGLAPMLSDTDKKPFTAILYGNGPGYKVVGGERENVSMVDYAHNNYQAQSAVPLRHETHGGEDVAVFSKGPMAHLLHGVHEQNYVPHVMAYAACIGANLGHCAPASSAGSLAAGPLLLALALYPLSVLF

inhibition, inactive:
CCOc1cccc(NC(=O)C2CCCN(S(=O)(=O)c3ccc(OC)cc3)C2)c1 (stereo unspecified) -1.6%, O=c1[nH]c(=O)n(Cc2ccco2)c2c1C(C(F)(F)F)(C(F)(F)F)N=C(c1ccco1)N2 1.6%, CCN(CC)C(=O)CSc1nnc(-c2ccc(S(=O)(=O)NCc3ccccc3Cl)cc2)o1 3.4%, CCN(CC)CCN1C(=O)C(=O)/C(=C(/O)c2ccc(OC)c(OC)c2)C1c1ccccn1 (stereo unspecified) -8.8%, CCCOC(=O)C1=C(C)NC2=C(C(=O)C(C(=O)OC)C(C)C2)C1c1ccc(N(C)C)cc1 (stereo unspecified) 6.3%, COC(=O)c1cccc(NC(=O)CN2CCC(NC(=O)c3cc(OC)c(OC)c(OC)c3)CC2)c1 4.5%, Cn1nnnc1SCC(=O)N1CCN(Cc2ccccc2)CC1 3.1%, CCn1c(Cc2ccccc2)nnc1SCc1nc2ccccc2c(=O)[nH]1 2.9%, c1ccc(-n2ncc3c(N4CCCC4)ncnc32)cc1 4.2%, CC1(C)C2CCC1(C)C(OC(=O)CCn1ccnc1)C2 (stereo unspecified) 3.3%, Cc1cc(NC(=O)CCC(=O)N(c2cccc(F)c2)C(C(=O)NC2CCCC2)c2ccncc2)no1 (stereo unspecified) 2.9%, CCn1c(SCC(=O)c2ccc(Cl)s2)nnc1-c1cccs1 3.7%, COc1ccc2[nH]c3ccc(OC)cc3c2c1 6.8%, O=C(NCCN1CCOCC1)c1c(F)c(F)c(F)c(F)c1F -0.8%, CCOC(=O)c1ccc(N2C(=O)CC(Sc3nc(O)c(CC)c(=O)[nH]3)C2=O)cc1 (stereo unspecified) -2.3%, CC(C)c1nc(N2CCOCC2)c(C#N)c2c1COC(C)(C)C2 -4.2%, Cc1ccc2c(c1)c1ncn(CCC3=CCCCC3)c(=O)c1n2C 1.2%, CC1(C)CC(=O)C2=C(C1)NCN(CCCN1CCOCC1)C2 3%, c1ccc2c(NCC3CCCO3)nc(-c3ccncc3)nc2c1 (stereo unspecified) 3.1%, Cc1ccn2cc(C(=O)NC3CCN(Cc4ccccc4)CC3)nc2c1 -6.8%, CCC(C)(C)n1nnnc1C(c1cccs1)N1CCN(Cc2ccccc2)CC1 (stereo unspecified) -10%, COc1ccc(NC(=O)CSc2nnc(-c3cccs3)n2Cc2ccco2)cc1OC 3.1%, N#CNC1=NCN(CCc2ccccc2)CN1 4.9%, C=CCN1C(=O)C(O)(CC(=O)c2ccc(Cl)cc2)c2ccccc21 (stereo unspecified) 5.4%, CCc1ccc(-c2nnn(Cc3nc4ccccc4s3)n2)cc1 3%, O=C1[C@@H]2C(Cc3ccc(O)cc3)NC3(C(=O)Nc4ccc(F)cc43)[C@@H]2C(=O)N1c1ccc(F)cc1 (stereo partly specified) 1.7%
